Assay in all cases: NCI-60 one-dose screen, 48 h (100 = growth as untreated, 0 = no growth, -100 = all killed)
Test [1] relates to DU-145 prostate. As to conditions: 10 µM unless noted.
Test [2] deals with K-562 leukemia. As to conditions: 10 µM unless noted.
The subject of test [3] is MALME-3M melanoma. The following applies: 10 µM unless noted.
Test [4] relates to MDA-MB-231 breast. As to conditions: 10 µM unless noted.
The test system of test [5] is RXF 393 renal. As to conditions: 10 µM unless noted.
Test [6] relates to SF-268 CNS. The following applies: 10 µM unless noted.
The subject of test [7] is SF-295 CNS. The following applies: 10 µM unless noted.
Test [8] has as its system SF-539 CNS. As to conditions: 10 µM unless noted.
Test [9] has as its system UACC-257 melanoma. As to conditions: 10 µM unless noted.
For test [10], the system named is M14 melanoma. As to conditions: 10 µM unless noted.
The test system of test [11] is HCT-15 colon. The following applies: 10 µM unless noted.
In test [12] the test system is HT29 colon. The following applies: 10 µM unless noted.
The subject of test [13] is SNB-75 CNS. The following applies: 10 µM unless noted.
Test [14] concerns SNB-19 CNS. As to conditions: 10 µM unless noted.
Test [15] deals with PC-3 prostate. As to conditions: 10 µM unless noted.
Test [16] deals with SK-MEL-5 melanoma. As to conditions: 10 µM unless noted.
Test [17] relates to UACC-62 melanoma. The following applies: 10 µM unless noted.
In test [18] the test system is LOX IMVI melanoma. The following applies: 10 µM.
For test [19], the system named is SK-MEL-28 melanoma. The following applies: 10 µM unless noted.
The subject of test [20] is U251 CNS. As to conditions: 10 µM unless noted.

Structures are written as SMILES. The panel holds about 83,000 compounds, 20% with a hit somewhere; the sample as a whole holds those more often.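 For each line, cells grew in 96-well plates with the test compound present at a single concentration for 48 hours.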 A number with no mark means an inactive call. Calls of active or inactive are those of the source. How the source made its calls: active means growth percent below 10; inactive means the rest.

Take `CCCCCC/C=C1\CCC(CN2CCCC2)C1=O` (centres undefined): the growth is 107% in test [1]; 57.3% in test [2]; 119% in test [3]; 102% in test [4]; 95.6% in test [5]; 102% in test [6]. The growth was 111% in test [7]; 114% in test [8]; 92.1% in [9]; 93.3% in test [10]; 77.1% in test [11]; 120% in test [12]. Moreover, the growth in [13] is 90.9%; in [14], 92.6%; in test [15], 89.7%; in test [16], 96.9%; in test [17], 99.2%; in [18], 59.8%. Moreover, in test [19], the growth was 114%.

As for `S=C1SCN(Cc2cccs2)CN1Cc1cccs1`, the growth in test [1] is 110%; in test [2], 63.6%; in test [3] it was 107%; in [4] it was 93.4%; in test [5], 104%; in [6], 100%. The growth in test [7] is 104%; in test [8] it was 96.8%; in test [9] it was 94.5%; in [10], 94.3%; in test [11], 96.6%; in test [12], 97.2%. Besides, the growth is 86.2% in test [13]; 96.5% in test [14]; 96.2% in test [15]; 94% in [16]; 94% in [17]; 93% in [18].

Turning to `CCCCC(C=O)(C=C=C(C)C)CC` (centres undefined), the growth in [1] is 113%; in [2] it was 111%; in test [3], 97.7%; in test [4], 114%; in test [5] it was 106%; in test [6], 102%. The growth in test [7] was 95%; in test [8] it was 98%; in test [9], 98.1%; in [10], 102%; in [11], 98.2%; in test [12], 109%. Besides, the growth in test [13] is 87.3%; in test [14], 102%; in [15], 92.6%; in test [16], 104%; in test [17], 95.8%; in [18] it was 96.8%. Moreover, the growth in test [19] was 101%.

As to `Cc1ccc(NC2=CC(=O)C(=O)c3ccccc32)cc1`, the growth in [1] was -65.1% (active); in [2], 16.4%; in [3], -76.5% (active); in [4] it was 49%; in test [5], 44.1%; in test [6] it was 41%. Moreover, the growth in test [7] was -22.9% (active); in [8], -20.4% (active); in [9] it was -46.2% (active); in test [10], -63.5% (active); in test [11] it was 11.2%; in test [13] it was -18.7% (active). The growth in test [14] is 28.4%; in test [20] it was 15.4%; in test [15], 28%; in test [16], -98.4% (active); in test [17], -33.9% (active); in [18], 0.472% (active). The growth in [19] is -23.5% (active).

For the compound `Cc1cc(Br)c2nsnc2c1[N+](=O)[O-]`, the growth in test [1] was 18.9%; in test [2], 22.7%; in test [3], 82.4%; in test [4], 30%; in test [5], 48.2%; in [6], 32.3%. Besides, the growth is 33.8% in test [7]; 9.73% (active) in [8]; 66.9% in test [9]; 3.57% (active) in test [10]; 27.4% in test [11]; 50.1% in [13]. Further, the growth in test [14] was 52.9%; in [20], 36.9%; in test [15], 49%; in test [16], 54.1%; in test [17] it was 56.5%; in test [18] it was 8.37% (active). For the same compound, in [19], the growth is 63.3%.

On to `C=C(C(N)=O)C(N)C(=O)O` (centres undefined), for which the growth in [1] was 99.9%; in test [2], 100%; in [3] it was 98%; in test [4], 108%; in test [5] it was 111%; in test [6], 106%. The growth was 112% in test [7]; 110% in test [8]; 112% in test [9]; 90.7% in [10]; 109% in [11]; 100% in [12]. Besides, the growth in [13] was 108%; in test [14], 111%; in test [15] it was 103%; in [16] it was 103%; in test [17] it was 114%; in test [19], 106%.

On to `O=[N+]([O-])c1ccc(C(Br)c2ccc([N+](=O)[O-])cc2)cc1`, for which the growth was 111% in test [1]; 25.4% in test [2]; 101% in [3]; 93.8% in [4]; 117% in [5]; 84.8% in test [6]. Moreover, the growth in test [7] was 80.6%; in test [8], 110%; in test [9], 98.1%; in test [10] it was 22.6%; in test [11] it was 57.8%; in [12] it was 72.7%. The growth in test [14] is 106%; in test [20], 88.6%; in test [15], 61.8%; in test [16], 68.1%; in test [17], 79.5%; in [18], -40.1% (active). Besides, the growth in [19] is 105%.

With `C/C=C/c1cc2c(c(=O)o1)C(=O)[C@@H](O)[C@H](C)O2`, the growth in [1] is 27.6%; in test [2], -4.98% (active); in test [3] it was 19.7%; in test [4] it was 90.1%; in [5], 52.7%; in [6], 88.4%. Also, the growth was 96.1% in test [7]; 87.7% in [8]; 86.7% in test [9]; -25.4% (active) in test [11]; 13% in test [12]; -23.4% (active) in test [13]. In addition, the growth in [14] was 94.9%; in test [20], 40.4%; in [15] it was 11.3%; in test [16] it was 95.2%; in [17] it was 80.5%; in test [18] it was 25.2%.

The record behind these values is PubChem BioAssay (NCI).
